Inconclusive results are not listed. The source made the active and inactive calls. Calls come from the whole dose curve; as a rule, active = well fitted inhibition curve with a large enough effect; inconclusive = small, poorly fitted or top-dose-only effect; inactive = flat fitted curve, though single readings scatter.
assay: High Content Imaging Cell-Based qHTS for Inhibitors of the mTORC1 Signaling Pathway in MEF (Tsc2-/-, p53-/-) Cells (AID 2666); conditions: series mostly up to 38.3 µM;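 note: percent of cells scored positive for phospho-rpS6 Ser235/236 immunostaining by imaging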
In short: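 Tsc2-/-, p53-/- MEFs (empty-vector stable) grown in DMEM + 10% FBS were exposed to compounds for 24 hrs at 37 degree Celsius, fixed, and stained with Alexa-488 anti-phospho-rpS6 Ser235/236 plus Hoechst. Imaging gave the percentage of positive cells per well.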

Row | SMILES | outcome
1 | O=C(O)C1CN(CCCP(=O)(O)O)CCN1 (stereo not drawn) | inactive
2 | CCCC(=O)NCCc1c2n(c3ccc(OC)cc13)CCCc1ccccc1-2 | inactive
3 | CN(C)C(=O)/N=N/C(=O)N(C)C | inactive
4 | C[C@H]1CC2C3CCC4=CC(=O)C=C[C@]4(C)[C@@]3(Cl)[C@@H](O)C[C@]2(C)[C@@]1(O)C(=O)CO (stereo partly drawn) | inactive
5 | OC[C@H]1O[C@H](n2cnc3c(N[C@H]4CCC[C@@H]4O)ncnc32)[C@H](O)[C@@H]1O | inactive
6 | Cc1cccc(C)c1OCC(N)C(C)C (stereo not drawn) | inactive
7 | N[C@H](C(=O)O)[C@H](Cc1ccccc1)C(=O)O | inactive
8 | O=c1onc2cnc3ccccc3n12 | inactive
9 | C=CCn1c(=O)c2c(nc(-c3ccc(S(=O)(=O)O)cc3)n2C)n(C)c1=O | inactive
10 | O=C(O)c1cccnc1C(=O)O | inactive
11 | Cc1nc(N=Nc2cc(S(=O)(=O)O)c3cc([N+](=O)[O-])cc(S(=O)(=O)O)c3c2)c(COP(=O)(O)O)c(C=O)c1O | inactive
12 | Cn1c(=O)c2[nH]c(C3CCCC3)nc2n(C)c1=O | inactive
13 | C[C@@]1(C2CCCC2)Cc2cc(OCC(=O)O)c(Cl)c(Cl)c2C1=O | inactive
14 | N=C(N)SCCN | inactive
15 | COc1ccc(-c2ccc(N)[n+](CCCC(=O)O)n2)cc1 | inactive
16 | CC(N)(Cc1ccc(O)c(O)c1)C(=O)O (stereo not drawn) | inactive
17 | C=C1C[C@@]23CC[C@H]4[C@@](C)(CCC[C@@]4(C)C(=O)OC4OC(CO)C(O)C(O)C4O)[C@@H]2CC[C@]1(OC1OC(CO)C(O)C(O)C1OC1OC(CO)C(O)C(O)C1O)C3 (stereo partly drawn) | inactive
18 | NCCC1CCCC(CCN)N1 (stereo not drawn) | inactive

Reference: PubChem BioAssay (NCATS)
